These results are taken from PubChem BioAssay (Tox21).

Activity calls are given as the source filed them. The call rests on the fitted dose curve; in most records, active means well fitted cell-killing curve with a large enough effect in the repeat runs; inconclusive means weak or mixed curves, or effect the other way; inactive means flat fitted curve, though single readings scatter.
On the % scale 0 is the no-effect control and ±100 the full control effect.

A short description of this assay: qHTS assay to identify small molecule HDAC inhibitors - cell viability counter screen (AID 1259365). Further: nearly all actives have a fitted effect of over 50% in size. Conditions: HCT-116 viability, CellTiter-Glo ATP luminescence, 2 h; series mostly up to 92.4 µM; activity change, negative = cytotoxicity: at the top concentration. An excerpt:
U.S. Tox21 Program National Center for Advancing Translational Sciences [NCATS] NIH Chemical Genomics Center [NCGC] U.S. Environmental Protection Agency [EPA] National Institutes of Environmental Health Sciences [NIEHS] National Toxicology Program [NTP] U.S. Food and Drug Administration [FDA] Tox21 Assay Overview: Histone deacetylases (HDACs) are a group of epigenetic enzymes that regulate gene expression by histone deacetylation. HDACs are capable of introducing epigenetic modifications and such aberrations contribute to the onset and progression of several human diseases, thus making HDACs a popular therapeutic target. For identifying endogenous class I/II HDAC inhibitors a homogenous, luminogenic HDAC I/II cell based assay was used to measure the relative activity of class I and II HDACs from cells. Wild type HCT-116 cells were used to screen Tox21 compound libraries for identifying class I/II HDAC inhibitors.
Tox21 Assay Protocol Summary: HCT-116 cells were dispensed at 1,500 per well in 5uL of culture medium into white solid bottom 1536-well plates (Greiner Bio-One, Monroe, NC) using a Multidrop Combi (Thermo Scientific, Waltham, MA) dispenser. The assay plates were incubated at 37 C and 5% CO2 for an overnight, and then 23nL of compounds dissolved in DMSO and positive control were transferred using a Pintool station (Wako, San Diego, CA). The assay plates were incubated at 37C and 5% CO2 for 2hr. After compound treatment, 4uL of CellTiter-Glo reagent (Promega Corporation, Madison, WI) was added to each well of the assay plates using Flying Reagent Dispenser (FRD, Aurora Discovery, San Diego, CA) and incubated the assay plates at room temperature for 30min. The luminescence signal was quantified using a ViewLux plate reader (Perkin Elmer, Shelton, CT).
(In qHTS, concentration-response curves come from the screen itself.)
Turning to `CCN1CCN(C(=O)N[C@@H](C(=O)N[C@@H]2C(=O)N3C(C(=O)O)=C(CSc4nnnn4C)CS[C@H]23)c2ccc(O)cc2)C(=O)C1=O`, the “activity change, negative = cytotoxicity” value is 5.18% [at 42.5 µM] (inactive).
For `N#Cc1ccccc1C#N`, the “activity change, negative = cytotoxicity” value is -0.333% (inactive).
For `CCC(=O)OCCOc1ccccc1`, the “activity change, negative = cytotoxicity” value is -0.154% (inactive).
As to `CC[C@@]1(c2ccccc2)NC(=O)N(C)C1=O`, the “activity change, negative = cytotoxicity” value is -0.056% [at 42.5 µM] (inactive).
For `CCCc1ncc(C(=O)O)s1`, the “activity change, negative = cytotoxicity” value is 4.82% [at 42.5 µM] (inactive).
For the compound `CC(=O)OCC(=O)[C@@]1(O)CC[C@H]2[C@@H]3CCC4=CC(=O)C=C[C@]4(C)[C@H]3[C@@H](O)C[C@@]21C`, the “activity change, negative = cytotoxicity” value is 2.91% [at 42.5 µM] (inactive).
Turning to `Cc1ccccc1C#N`, the “activity change, negative = cytotoxicity” value is 1.13% (inactive).
For `CCCCCCC(O)CO` (stereo not given), the “activity change, negative = cytotoxicity” value is 1.63% (inactive).
Regarding `CCCC(C)C(O)CC` (stereo not given), the “activity change, negative = cytotoxicity” value is 0.928% (inactive).
For `COC(C)(C)CC(C)=O`, the “activity change, negative = cytotoxicity” value was -0.715% (inactive).
Under `C/C=C(\C)C(=O)OC/C=C(\C)CCC=C(C)C` stands -11.5% (inactive); under `C[C@@H]1CCC[C@H](C)N1CCCC(O)(c1ccccc1)c1ccccn1` (stereo not given in full), -0.147% [at 42.5 µM] (inactive); under `NS(=O)(=O)c1cc2c(cc1C(F)(F)F)NCNS2(=O)=O`, -1.45% [at 42.5 µM] (inactive).
Take `O=C(CCBr)N1CCN(C(=O)CCBr)CC1`: the “activity change, negative = cytotoxicity” value was -0.53% [at 42.5 µM] (inactive).
As to `C=CCN1CCc2nc(N)sc2CC1`, the “activity change, negative = cytotoxicity” value was -1.19% [at 42.5 µM] (inactive).
On to `CCCCCCCCS(=O)(=O)O`, for which the “activity change, negative = cytotoxicity” value was -1.06% (inactive).
Then `O=C(O)CCCCCCCCCC(=O)O`, with 0.0354% (inactive); and `CCN(CC)CC`, with 2.13% (inactive); and `C[n+]1ccccc1/C=N/O`, with 0.67% [at 42.5 µM] (inactive).
Under `O=C(O)COc1ccc2ccccc2c1` stands 1.72% (inactive).
With `CC(=O)Oc1ccc(C(C)=O)cc1`, the “activity change, negative = cytotoxicity” value is -0.452% (inactive).
For the compound `C=C(C)C(=O)OCCOC1CC2CC1C1C=CCC21` (stereo not given), the “activity change, negative = cytotoxicity” value was -1.1% (inactive).
Take `O=c1[nH]c(=O)c2cn[nH]c2[nH]1`: the “activity change, negative = cytotoxicity” value was 2.14% (inactive).
Regarding `CCCCCC(=O)CC`, the “activity change, negative = cytotoxicity” value is 0.46% (inactive).
Consider `Cc1cc(=O)oc2cc(O[C@@H]3SC[C@@H](O)[C@H](O)[C@H]3O)ccc12`, for which the “activity change, negative = cytotoxicity” value is -0.398% [at 42.5 µM] (inactive).
Under `COc1cc2nc(N3CCN(C(=O)C4CCCO4)CC3)nc(N)c2cc1OC` (stereo not given) stands -7.91% [at 42.5 µM] (inactive).
Turning to `CCO/C=C1\N=C(c2ccccc2)OC1=O`, the “activity change, negative = cytotoxicity” value was 2.93% (inactive).
With `N#Cc1cc(NC(=O)C(=O)O)c(Cl)c(NC(=O)C(=O)O)c1`, the “activity change, negative = cytotoxicity” value is 0.627% [at 42.5 µM] (inactive).
Under `C[Si](C)(C)O[Si](O)(O)O` stands -0.205% (inactive); under `C=CC(=O)OCC[N+](C)(C)C`, 4.07% (inactive); under `C=C(C)C(=O)OCCCC`, 1.59% (inactive).
Turning to `CCCCNCC`, the “activity change, negative = cytotoxicity” value was 7.12% (inactive).
On to `CCCCCC(CC)OC(=O)CCCOc1ccc(Cl)cc1Cl` (stereo not given), for which the “activity change, negative = cytotoxicity” value was -9.87% (inactive).
Consider `CC(C)(C)OC(=O)c1ccccc1C(=O)O`, for which the “activity change, negative = cytotoxicity” value is 1.98% (inactive).
Take `N=C(N)S(=O)O`: the “activity change, negative = cytotoxicity” value is -1.7% (inactive).
Under `CCO[Si](CC(C)C)(OCC)OCC` stands 2.02% (inactive); under `CC[N+](C)(CC)CC`, -0.398% (inactive).
Then `CCOc1ccccc1OCCN[C@H](C)Cc1ccc(OC)c(S(N)(=O)=O)c1`, with 0.569% [at 42.5 µM] (inactive).
Turning to `CN(C)c1cc(NC(=O)CNC(C)(C)C)c(O)c2c1C[C@H]1C[C@H]3[C@H](N(C)C)C(=O)C(C(N)=O)=C(O)[C@@]3(O)C(=O)C1=C2O`, the “activity change, negative = cytotoxicity” value is -1.42% [at 42.5 µM] (inactive).
In the case of `CC(CN1CC(=O)NC(=O)C1)N1CC(=O)NC(=O)C1` (stereo not given), the “activity change, negative = cytotoxicity” value was 1.64% (inactive).
